nsP2pro inh: Primary qHTS for inhibitors of NSP2Pro chikungunya virus (CHIKV). Polyprotein P1234 (Chikungunya virus (strain S27-African prototype)), Q8JUX6. FRET peptide cleavage, nsP2pro, fluorescence 1 h. Potency, µM (series often up to 24.9 µM), most hits filed as inhibitors. actives 1.1% (n = 31,000); further: nearly all actives have a fitted effect of over 60% in size
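Purified recombinant nsP2pro (150 nM final) in 10 mM Tris-HCl pH 8.0 with 0.01% Tween 20 was preincubated 15 min at room temperature with compound (7 concentrations, up to 25 uM). FRET peptide 2 substrate (2.5 uM final) was then added; fluorescence was read after 1 h.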
CHIKV nsP2 cell: Secondary cell base assay for inhibitors of NSP2Pro Chikungunya virus (CHIKV) | Potency, µM (highest dose often 51.1 µM), hits mostly inhibitors | AID 1964100, 2024 | cell-based CHIKV nsP2 protease reporter assay | shares compounds with nsP2pro inh | actives 10% (n = 450); further: nearly all actives have a fitted effect of over 70% in size
CHIKV NSP2 FL: Selectivity profile for inhibitors of NSP2Pro chikungunya virus (CHIKV): Full length NSP2 enzyme counterscreen (CHIKV-NSP2). shares compounds with nsP2pro inh. Full-length CHIKV NSP2 protease enzymatic counterscreen. Potency, µM (titrated, usually from 50.7 µM), hits mostly inhibitors. actives 39% (n = 410); further: nearly all actives have a fitted effect of over 65% in size
Furin counterscr: Selectivity profile for inhibitors of NSP2Pro chikungunya virus (CHIKV): Human furin counterscreen; shares compounds with nsP2pro inh; Recombinant human furin enzymatic counterscreen, fluorogenic substrate; Potency, µM (doses to about 50.6 µM), most hits filed as inhibitors; actives 6% (n = 410); AID 1964102, 2024
Target sequence (P09958 whole entry, looked up): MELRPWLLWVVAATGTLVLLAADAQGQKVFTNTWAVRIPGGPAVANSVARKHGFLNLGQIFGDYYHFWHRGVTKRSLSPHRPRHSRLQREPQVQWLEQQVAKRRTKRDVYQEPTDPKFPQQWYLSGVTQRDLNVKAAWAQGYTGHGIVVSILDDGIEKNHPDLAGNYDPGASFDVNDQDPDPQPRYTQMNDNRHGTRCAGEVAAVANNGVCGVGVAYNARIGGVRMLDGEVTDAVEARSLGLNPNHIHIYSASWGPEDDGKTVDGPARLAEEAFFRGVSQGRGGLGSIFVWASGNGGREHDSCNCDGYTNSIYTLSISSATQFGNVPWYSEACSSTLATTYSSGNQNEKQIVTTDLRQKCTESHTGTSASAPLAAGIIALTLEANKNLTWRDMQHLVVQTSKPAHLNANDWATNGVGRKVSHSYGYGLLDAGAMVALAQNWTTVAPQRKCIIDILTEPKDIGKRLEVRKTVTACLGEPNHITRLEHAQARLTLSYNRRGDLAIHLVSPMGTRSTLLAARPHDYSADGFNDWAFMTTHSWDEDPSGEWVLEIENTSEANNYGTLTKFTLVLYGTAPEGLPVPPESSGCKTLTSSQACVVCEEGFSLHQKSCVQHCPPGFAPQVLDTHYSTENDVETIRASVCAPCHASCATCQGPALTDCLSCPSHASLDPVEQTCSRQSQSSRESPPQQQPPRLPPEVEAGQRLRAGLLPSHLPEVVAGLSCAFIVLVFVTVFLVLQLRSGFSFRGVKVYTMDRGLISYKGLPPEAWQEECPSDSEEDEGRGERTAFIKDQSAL
NS23 peptide cs: Selectivity profile for inhibitors of NSP2Pro chikungunya virus (CHIKV): Endogenous NS2/3 peptide Counterscreen; shares compounds with nsP2pro inh; Purified CHIKV nsP2 protease, endogenous NS2/3 peptide cleavage; Potency, µM (highest dose often 51 µM), most hits filed as inhibitors; actives 34% (n = 410); further: nearly all actives have a fitted effect of over 55% in size
Papain counter: Selectivity profile for inhibitors of NSP2Pro chikungunya virus (CHIKV): Papain Counterscreen. actives 5% (n = 410). purified papain protease activity, enzymatic inhibition. Potency, µM (doses to about 51 µM), actives largely listed as inhibitors. shares compounds with nsP2pro inh
nsP2pro conf qHTS: Confirmatory qHTS for inhibitors of NSP2Pro chikungunya virus (CHIKV); AID 1964105, 2024; CHIKV nsP2 protease enzymatic activity, qHTS; shares compounds with nsP2pro inh; actives 43% (n = 410); Potency, µM (doses to about 25.5 µM), hits mostly inhibitors; further: nearly all actives have a fitted effect of over 75% in size
HCV NS3 4A cs: Selectivity profile for inhibitors of NSP2Pro chikungunya virus (CHIKV): NS34A-HCV Counterscreen; actives 20% (n = 410); Potency, µM (series often up to 50.9 µM), usual class: inhibitors; shares compounds with nsP2pro inh; HCV NS3/4A protease biochemical counterscreen; further: nearly all actives have a fitted effect of over 55% in size
A number is an active result; [ ] = dose if it differs, or a comment. Many of the other results were omitted from the sample, so hits are more common in it than they were. The call rests on the fitted dose curve.

`CNc1nc2c(s1)C(c1ccc(Cl)cc1)CC(=O)N2` (stereo not drawn) gave nsP2pro inh 3.2µM, CHIKV nsP2 cell inactive, CHIKV NSP2 FL 2.9µM, Furin counterscr inactive, NS23 peptide cs 8.2µM, Papain counter inactive, nsP2pro conf qHTS 5.7µM and HCV NS3 4A cs inactive.
`Cc1ccccc1-c1noc(-c2cccnc2NCc2ccco2)n1` gave nsP2pro inh inactive.
O=C(c1ccncc1)N1CCCC(CN2CCCC2)CC1 (stereo not drawn) was read as nsP2pro inh inactive.
Screening COc1ccc(NC(=O)CCN2CCN(c3cccc(Cl)c3)CC2)cc1 returned nsP2pro inh inactive.
COCC1=C(C(=O)O)N2C(=O)[C@@H](NC(=O)/C(=N\OC)c3csc(N)n3)[C@H]2SC1 was read as nsP2pro inh inactive.
Screening COc1cccc(CNc2ccc(S(=O)(=O)Nc3ccccn3)cc2)c1O returned nsP2pro inh inactive.
Screening COc1ccc(Cn2c(=O)n(-c3ccc(C)cc3)c(=O)c3c2c2cc(C)ccc2n3C)cc1 returned nsP2pro inh inactive.
`Cc1ccnc(CC(=S)N2CCN(c3cccc(C(F)(F)F)c3)CC2)c1` gave nsP2pro inh inactive.
For CNC(=O)C1(N2CCC[C@H]2C(=O)N2CC[C@@H](O)C2)CCCCC1 the results were nsP2pro inh inactive.
For O=S1(=O)N=C(Oc2ccccc2Br)c2ccccc21 the results were nsP2pro inh inactive.
For Fc1ccccc1N1CCN(c2ncc3c(n2)CCN(Cc2ccc(Br)s2)C3)CC1 the results were nsP2pro inh inactive.
For COc1ccccc1CNc1nc(-c2ccco2)nn1S(=O)(=O)c1ccc(Cl)cc1 the results were nsP2pro inh 8.9µM and CHIKV nsP2 cell inactive.
COc1cc(CC(=O)O)ccc1O was read as nsP2pro inh inactive.
CCOc1cc(S(=O)(=O)n2ccnc2C(C)C)ccc1Cl was read as nsP2pro inh 8.9µM, CHIKV nsP2 cell inactive, CHIKV NSP2 FL 16µM, Furin counterscr inactive, NS23 peptide cs inconclusive, Papain counter inactive, nsP2pro conf qHTS inconclusive and HCV NS3 4A cs 9.2µM.
Screening CCO/N=C(\C(=O)N[C@@H]1C(=O)N2C(C(=O)O)=C(Sc3nc(-c4cc[n+](C)cc4)cs3)CS[C@H]12)c1nsc(NP(=O)(O)O)n1 returned nsP2pro inh 11µM.
`N#CN/C(=N\c1nnc(-c2ccncc2)s1)Nc1ccc(F)c(C(F)(F)F)c1` gave nsP2pro inh inactive.
For Cn1c(CCCC(=O)O)nc2cc(N(CCCl)CCCl)ccc21 the results were nsP2pro inh 9.9µM, CHIKV nsP2 cell inactive, CHIKV NSP2 FL 16µM, Furin counterscr inactive, NS23 peptide cs inconclusive, Papain counter inactive, nsP2pro conf qHTS 8µM and HCV NS3 4A cs inconclusive.
For CCc1ccc(CN2CCc3nc(N4CCN(CC)CC4)ncc3C2)cc1 the results were nsP2pro inh inactive.
Cc1cn([C@H]2C[C@H](N[S+](=O)([O-])Cc3cc(Cl)cc(Cl)c3)[C@@H](CO)O2)c(=O)[nH]c1=O was read as nsP2pro inh inactive.
COc1ccccc1CCC(=O)N1CC(F)(F)C[C@H]1c1nnc(C)o1 was read as nsP2pro inh inactive.
CC(C)c1ccc(N2C[C@]34C=C[C@H](O3)C(C(=O)N3CCSCC3)C4C2=O)cc1 (stereo partly drawn) was read as nsP2pro inh inactive.
For O=C(Nc1ccc(-c2nc3ccccc3[nH]2)cc1)c1ccc2ncccc2c1 the results were nsP2pro inh inactive.
`CCc1noc(-c2nc(Cc3cccc(F)c3)no2)n1` gave nsP2pro inh inactive.
For COc1ccccc1CNC(=O)C(NS(=O)(=O)c1cccs1)C(C)C (stereo not drawn) the results were nsP2pro inh inactive.
`O=C(c1cc(-c2ccco2)[nH]n1)N1CCSC(c2cc(F)ccc2F)CC1` (stereo not drawn) gave nsP2pro inh 3.2µM, CHIKV nsP2 cell inactive, CHIKV NSP2 FL 5.8µM, Furin counterscr inactive, NS23 peptide cs inconclusive, Papain counter inactive, nsP2pro conf qHTS 9µM and HCV NS3 4A cs 16µM.
`CCc1cccc2c(C(CC(=O)N3CCCC3)c3cccc([N+](=O)[O-])c3)c[nH]c12` (stereo not drawn) gave nsP2pro inh inactive.
`CN(CC(=O)Nc1ccc(N2CCOCC2)cc1)Cc1ccccc1O` gave nsP2pro inh inactive.
Screening Clc1ccc2c(c1)N=C(N1CCNCC1)c1ccccc1N2 returned nsP2pro inh inactive.
`Cc1cc(=O)oc2c3c(ccc12)OCN(Cc1ccc(Cl)cc1)C3` gave nsP2pro inh inactive.
Screening CC1=C(c2ccc(C)c(C)c2)S(=O)(=O)N=C1N1CCC(C(=O)NCc2ccc(Cl)cc2)CC1 returned nsP2pro inh inactive.
